Experimental data published in PubChem BioAssay (Tox21).
Records with an inconclusive call do not appear. Activity calls are given as the source filed them. Unless noted, calls follow the shape of the dose curve; as a rule, active = well fitted curve in the direction sought with a large enough effect in the repeat runs; inconclusive = weak or mixed curves; inactive = no such curve, though single readings can be large; an effect the other way counts as inactive or inconclusive.

Legend:
[1] = qHTS assay to identify small molecule antagonists of the androgen receptor (AR) signaling pathway using the MDA cell line in the presence of 0.5 nM R1881 - cell viability counter screen (AID 1259242); also: nearly all actives have a fitted effect of over 45% in size
Outline: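 Live-cell protease fluorescence, CellTiter-Fluor, 30 min at 37C. Cells: MDA-kb2, 3,000/well, preincubated 5 hr. Compounds plus 0.5 nM R1881 final, 16 hr, 37C, 0% CO2.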

[2] = target: Estrogen receptor (Homo sapiens) (UniProt P03372); test: qHTS assay to identify small molecule antagonists of the estrogen receptor alpha (ER-alpha) signaling pathway using the BG1 cell line in the presence of 0.1 nM 17-beta-estradiol (AID 1259244); also: nearly all actives have a fitted effect of over 50% in size
Estrogen receptor (Homo sapiens), sequence (P03372 whole entry, looked up): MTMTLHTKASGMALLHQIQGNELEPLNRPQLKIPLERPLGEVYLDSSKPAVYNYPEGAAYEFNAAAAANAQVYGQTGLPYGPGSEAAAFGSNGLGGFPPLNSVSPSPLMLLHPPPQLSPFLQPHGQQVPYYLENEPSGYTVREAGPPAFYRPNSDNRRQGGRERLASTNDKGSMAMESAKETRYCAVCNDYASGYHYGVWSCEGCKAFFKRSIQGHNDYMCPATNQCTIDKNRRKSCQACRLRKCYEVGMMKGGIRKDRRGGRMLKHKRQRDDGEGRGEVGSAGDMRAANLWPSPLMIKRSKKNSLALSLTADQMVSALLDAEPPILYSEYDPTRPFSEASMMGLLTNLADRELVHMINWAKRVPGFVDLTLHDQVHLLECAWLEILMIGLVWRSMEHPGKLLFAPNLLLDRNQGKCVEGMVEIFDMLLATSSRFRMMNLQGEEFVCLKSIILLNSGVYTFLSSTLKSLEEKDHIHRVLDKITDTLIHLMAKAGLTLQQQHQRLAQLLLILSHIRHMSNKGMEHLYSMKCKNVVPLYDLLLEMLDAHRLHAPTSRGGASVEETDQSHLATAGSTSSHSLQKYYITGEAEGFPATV
Outline: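 Luminescence after ONE-Glo (30 min, room temperature) measured ERE-luciferase activity in VM7Luc4E2 cells treated 22 h with compound and 0.1 nM final 17beta-estradiol as stimulator.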

[3] = qHTS assay to identify small molecule phospholipidosis (PLD) inducers (AID 1259344; active = well fitted curve in the direction sought with a large enough effect; an effect the other way counts as inactive or inconclusive)
Outline: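 Phospholipid accumulation was scored by imaging: fixed, Hoechst-counterstained HepG2 cells stained with LipidTOX Red after 24 h compound exposure at 37 C. Read-outs were pit count and pit intensity per well or per cell, with amiodarone and DMSO controls.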

[4] = qHTS assay to identify small molecule HDAC inhibitors (AID 1259364);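 also: wild-type HCT-116 cells with endogenous class I/II HDAC activity; top concentration of the series differs between compounds; nearly all actives have a fitted effect of over 45% in size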
Outline: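 HCT-116 (wild type), 1,500 cells/well, overnight; compound 2 hr 37C 5% CO2; HDAC-Glo I/II reagent 30 min RT; luminescence readout.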

[5] = qHTS assay to identify small molecule HDAC inhibitors - cell viability counter screen (AID 1259365); also: series mostly up to about 92 µM; nearly all actives have a fitted effect of over 50% in size
Outline: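 Wild-type HCT-116 cells were seeded at 1,500 per well, incubated overnight at 37 C, then exposed to compounds in DMSO for 2hr. Viability was read by CellTiter-Glo luminescence after 30min at room temperature.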

[6] = qHTS assay to identify small molecule agonists of the sonic hedgehog signaling (Shh) pathway - cell viability counter screen (AID 1259366); also: nearly all actives have a fitted effect of over 50% in size
Outline: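 NIH/3T3-derived 3T3 Gli1-Luc cells (stable Gli1-responsive firefly luciferase reporter) were seeded, rested 4 hr at 37 C/5% CO2, then exposed to compounds in DMSO for 24 hr; viability was read by CellTiter-Fluor fluorescence in the same wells.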

[7] = qHTS assay to identify small molecule antagonists of the sonic hedgehog signaling (Shh) pathway - cell viability counter screen (AID 1259367); also: nearly all actives have a fitted effect of over 55% in size
Outline: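 Viability was read by CellTiter-Fluor fluorescence in the same wells, reagent added 23 hr into compound treatment and incubated 1 hr at 37C. The 3T3 Gli1-Luc reporter cells (2,000/well) received conditioned medium after compound and ran 24 hr.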

[8] = qHTS assay to identify small molecule agonists of the sonic hedgehog signaling (Shh) pathway (AID 1259368; calls by dose curve; also: series mostly up to about 92 µM; nearly all actives have a fitted effect of over 15% in size)
Outline: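 Read-out: firefly luciferase luminescence from a Gli1 response element reporter stably integrated in NIH/3T3-derived 3T3Gli1-Luc cells, measured 30 min at room temperature after reagent addition. Compound exposure lasted 24 hr at 37 C, 5% CO2.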

[9] = qHTS assay to identify small molecule antagonists of the sonic hedgehog signaling (Shh) pathway (AID 1259369; calls by dose curve; also: nearly all actives have a fitted effect of over 45% in size)
Outline: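 Luminescence readout: firefly Luc under Gli1 response element in 3T3Gli1-Luc cells (NIH/3T3 clone). Antagonist mode, stimulation by conditioned medium; compound exposure 24hr at 37 C, 5% CO2.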

[10] = target: Estrogen receptor beta (Homo sapiens) (UniProt Q92731); test: qHTS assay to identify small molecule agonists of the estrogen receptor beta (ER-beta) signaling pathway (AID 1259377; active = well fitted activation curve with a large enough effect in the signal ratio in the repeat runs, not every such curve was filed as active; the % refers to the signal ratio)
Estrogen receptor beta (Homo sapiens), sequence (Q92731 whole entry, looked up): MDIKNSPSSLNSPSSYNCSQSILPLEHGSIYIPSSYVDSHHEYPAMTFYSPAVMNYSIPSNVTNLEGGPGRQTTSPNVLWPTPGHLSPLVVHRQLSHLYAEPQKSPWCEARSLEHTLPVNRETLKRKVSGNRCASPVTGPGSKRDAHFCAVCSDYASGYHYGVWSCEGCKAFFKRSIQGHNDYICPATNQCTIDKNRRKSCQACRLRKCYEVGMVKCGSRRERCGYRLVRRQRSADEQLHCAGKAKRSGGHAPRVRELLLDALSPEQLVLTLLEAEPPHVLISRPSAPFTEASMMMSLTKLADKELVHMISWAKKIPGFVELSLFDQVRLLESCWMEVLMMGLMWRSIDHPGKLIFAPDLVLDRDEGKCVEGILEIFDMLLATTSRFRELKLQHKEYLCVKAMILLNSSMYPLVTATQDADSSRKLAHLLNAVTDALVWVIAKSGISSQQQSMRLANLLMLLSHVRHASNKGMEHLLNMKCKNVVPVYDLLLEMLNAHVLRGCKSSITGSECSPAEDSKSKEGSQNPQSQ
Outline: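 ER-beta-UAS-bla HEK293T (GripTite) cells carrying a UAS-driven beta-lactamase reporter, in medium with 2% charcoal-stripped FBS, were exposed to compounds for 16 hr at 37C; LiveBLAzer B/G FRET substrate was then added and fluorescence read after 2 hours at room temperature.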

[11] = target: Estrogen receptor beta (Homo sapiens) (UniProt Q92731); test: qHTS assay to identify small molecule antagonists of the estrogen receptor beta (ER-beta) signaling pathway (AID 1259378; active = well fitted inhibition curve with a large enough effect in the signal ratio in the repeat runs, not every such curve was filed as active; the % refers to the signal ratio)
Outline: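 Antagonist mode: compounds added to beta-lactamase reporter HEK293T ER-beta-UAS cells stimulated with E2 (1nM final), 16 hr at 37C. LiveBLAzer B/G FRET substrate, 2 hours room temperature, fluorescence read-out.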

[12] = qHTS assay to identify small molecule agonists of the androgen receptor (AR) signaling pathway in the presence of an antagonist - cell viability counter screen (AID 1259379);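 also: MDA-kb2 human breast cancer cells carrying an MMTV luciferase reporter; series mostly up to about 92 µM; nearly all actives have a fitted effect of over 25% in size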
Outline: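 Viability counter screen: CellTiter-Fluor fluorescence, measured in the same wells as the luciferase read-out. MDA-kb2 cells, 3,000/well, with nilutamide at 3.0uM final and compounds at 15 concentrations, 16 hr at 37C, 0% CO2.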

[13] = qHTS assay to identify small molecule agonists of the estrogen receptor beta (ER-beta) signaling pathway - cell viability counter screen (AID 1259380); also: nearly all actives have a fitted effect of over 30% in size
Outline: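 Luminescence read-out (CellTiter-Glo, 30 min, room temp) taken in the same wells as the beta-lactamase reporter assay; ER-beta-UAS-bla HEK293T cells exposed to DMSO-dissolved compounds for 16 hr at 37C in 2% charcoal-stripped FBS medium.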

[14] = qHTS assay to identify small molecule antagonists of the estrogen receptor beta (ER-beta) signaling pathway - cell viability counter screen (AID 1259382); also: series mostly up to about 92 µM; nearly all actives have a fitted effect of over 55% in size
Outline: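 Luminescent ATP read-out (CellTiter-Glo, 30 min, RT) taken in the same wells as the bla reporter assay. HEK293T ER-beta-UAS-bla cells in 2% charcoal-stripped FBS were exposed to compounds with 1nM E2 for 16 hr at 37C.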

[15] = target: Estrogen receptor (Homo sapiens) (UniProt P03372); test: qHTS assay to identify small molecule agonists of the estrogen receptor alpha (ER-alpha) signaling pathway in the presence of an antagonist (AID 1259383; calls by dose curve; also: top concentration of the series differs between compounds; nearly all actives have a fitted effect of over 15% in size)
Outline: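 Luciferase luminescence (ONE-Glo, 30min at room temperature) measured in VM7Luc4E2 cells after 22hr compound exposure at 15 concentrations, with 10.0nM ICI-182,780 final present; cells express endogenous ER-alpha and carry four EREs upstream of luciferase.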

[16] = qHTS assay to identify small molecule agonists or antagonists of the thyroid stimulating hormone receptor (TSHR) signaling pathway - wild type cell line counter screen (AID 1259384; calls by dose curve)
Outline: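 Counter screen in untransfected Hek293: compounds (15-point titration, triplicate) plus phosphodiesterase inhibitor Ro20-1724 added after 18 h plating; 30 min RT. Intracellular cAMP via competitive d2/cryptate immunoassay, 1 h incubation.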

[17] = target: Thyrotropin receptor (Homo sapiens) (UniProt P16473); test: qHTS assay to identify small molecule antagonists of the thyroid stimulating hormone receptor (TSHR) signaling pathway (AID 1259385; calls by dose curve; also: nearly all actives have a fitted effect of over 20% in size)
Thyrotropin receptor (Homo sapiens), sequence (P16473 whole entry, looked up): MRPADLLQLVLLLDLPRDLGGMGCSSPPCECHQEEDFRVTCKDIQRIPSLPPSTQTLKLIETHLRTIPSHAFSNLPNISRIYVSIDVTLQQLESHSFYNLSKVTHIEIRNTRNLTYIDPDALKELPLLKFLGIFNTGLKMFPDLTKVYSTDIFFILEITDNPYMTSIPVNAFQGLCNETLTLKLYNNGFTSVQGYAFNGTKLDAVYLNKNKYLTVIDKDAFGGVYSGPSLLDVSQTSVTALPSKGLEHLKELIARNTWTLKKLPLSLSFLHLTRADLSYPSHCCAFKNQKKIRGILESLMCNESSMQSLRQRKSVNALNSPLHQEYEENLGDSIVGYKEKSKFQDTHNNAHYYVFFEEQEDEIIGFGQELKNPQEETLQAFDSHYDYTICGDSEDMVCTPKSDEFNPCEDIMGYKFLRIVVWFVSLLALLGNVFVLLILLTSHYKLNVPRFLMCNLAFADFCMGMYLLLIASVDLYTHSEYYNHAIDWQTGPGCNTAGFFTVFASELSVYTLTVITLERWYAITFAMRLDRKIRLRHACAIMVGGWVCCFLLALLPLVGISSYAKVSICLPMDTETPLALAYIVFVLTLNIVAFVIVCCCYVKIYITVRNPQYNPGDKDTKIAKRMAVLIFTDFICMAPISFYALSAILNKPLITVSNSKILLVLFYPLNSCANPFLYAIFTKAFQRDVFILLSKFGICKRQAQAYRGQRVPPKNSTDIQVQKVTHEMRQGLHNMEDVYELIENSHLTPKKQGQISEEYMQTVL
Outline: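 Antagonist mode: compound-treated TSHR-expressing HEK293 cells were stimulated with 1.5 ng/mL TSH (final) in presence of Ro20-1724 for 30 min at RT. HTRF cAMP detection after 1 h; each compound tested at 15 concentrations, triplicate.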

[18] = qHTS assay to identify small molecule agonists of the estrogen receptor alpha (ER-alpha) signaling pathway in the presence of an antagonist - cell viability counter screen (AID 1259386);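 also: series mostly up to about 92 µM; cells exposed to compounds for 22 h at 37 °C before the viability read; nearly all actives have a fitted effect of over 30% in size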
Outline: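 Read-out: CellTiter-Fluor fluorescence after 1hr reagent incubation, measured in the same wells as the luciferase readout. VM7Luc4E2 cells were exposed to 15 compound concentrations with 10.0nM ICI-182,780 for 22hr at 37C.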

[19] = target: Androgen receptor (Homo sapiens) (UniProt P10275); test: qHTS assay to identify small molecule agonists of the androgen receptor (AR) signaling pathway in the presence of an antagonist (AID 1259381; calls by dose curve; also: nearly all actives have a fitted effect of over 15% in size)
Androgen receptor (Homo sapiens), sequence (P10275 whole entry, looked up): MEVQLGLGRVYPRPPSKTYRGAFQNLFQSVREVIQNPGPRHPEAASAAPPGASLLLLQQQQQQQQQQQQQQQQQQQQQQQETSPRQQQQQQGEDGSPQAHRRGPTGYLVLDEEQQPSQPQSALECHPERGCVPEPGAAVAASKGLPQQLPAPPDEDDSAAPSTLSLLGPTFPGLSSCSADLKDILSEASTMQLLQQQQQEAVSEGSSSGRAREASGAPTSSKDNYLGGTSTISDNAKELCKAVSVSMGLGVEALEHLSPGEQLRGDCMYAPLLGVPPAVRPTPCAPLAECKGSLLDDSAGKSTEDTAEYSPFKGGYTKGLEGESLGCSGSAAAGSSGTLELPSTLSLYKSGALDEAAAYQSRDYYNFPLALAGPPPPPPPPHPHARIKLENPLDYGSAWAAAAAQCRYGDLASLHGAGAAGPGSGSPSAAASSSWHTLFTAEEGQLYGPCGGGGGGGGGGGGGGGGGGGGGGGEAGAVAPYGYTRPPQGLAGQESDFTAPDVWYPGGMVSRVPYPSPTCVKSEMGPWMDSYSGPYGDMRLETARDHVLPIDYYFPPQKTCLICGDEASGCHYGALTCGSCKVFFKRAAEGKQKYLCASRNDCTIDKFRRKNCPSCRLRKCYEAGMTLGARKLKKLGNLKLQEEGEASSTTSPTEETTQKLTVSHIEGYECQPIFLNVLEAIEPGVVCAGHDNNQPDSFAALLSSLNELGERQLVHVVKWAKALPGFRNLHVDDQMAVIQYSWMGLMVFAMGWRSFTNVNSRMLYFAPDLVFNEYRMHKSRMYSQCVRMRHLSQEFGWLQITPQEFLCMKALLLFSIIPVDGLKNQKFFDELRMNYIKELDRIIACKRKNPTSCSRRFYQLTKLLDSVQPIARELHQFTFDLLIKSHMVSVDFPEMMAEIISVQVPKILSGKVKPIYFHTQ
Outline: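 Luciferase read-out (ONE-Glo, 30min room temperature) in MDA-kb2 MMTV-reporter cells; agonist mode run in presence of AR antagonist nilutamide, 3.0uM final. Compounds tested as 15-point series, 16hr exposure at 37C, 0% CO2.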
% is scaled to controls: 0 for no effect and ±100 for the full control effect.

C[C@@H]1CN(c2c(F)c(N)c3c(=O)c(C(=O)O)cn(C4CC4)c3c2F)C[C@H](C)N1
inactive: viability change, negative = cytotoxic [1] 0.0147% [at 19 µM] | activity change, negative = inhibition [2] -0.515% [at 19 µM] | outcome [3] | activity change, negative = inhibition [4] -1.07% [at 19 µM] | activity change, negative = cytotoxicity [5] 4.84% [at 19 µM] | viability change, negative = cytotoxic [6] 1.22% [at 19 µM] | viability change, negative = cytotoxic [7] 0.364% [at 19 µM] | activity change [8] -0.971% [at 18.9 µM, active compounds read high] | activity change, negative = inhibition [9] 23.6% [at 19 µM] | activation [10] 3.1% [at 19 µM] | activity, negative = inhibition [11] 17% [at 19 µM] | activity change, negative = cytotoxicity [12] 2.69% [at 19 µM] | activity change, negative = cytotoxicity [13] 6.77% [at 19 µM] | activity change, negative = cytotoxicity [14] 5.91% [at 19 µM] | activation [15] 0.0574% [at 19 µM] | cAMP activity change [16] 4.73% [at 18.9 µM] | activity change, negative = inhibition [17] -0.774% [at 19 µM] | activity change, negative = cytotoxicity [18] 1.7% [at 19 µM]

NS(=O)(=O)c1cc(-c2nn[nH]n2)c(NCc2cccs2)cc1Cl
inactive: outcome [1] | Potency [2] | outcome [3] | Potency [4] | outcome [5] | Potency [6] | Potency [7] | Potency [8] | Potency [9] | outcome [10] | Potency [12] | Potency [13] | outcome [14] | Potency [15] | outcome [16] | Potency [17] | Potency [18]

CN1CCN(c2c(F)cc3c(=O)c(C(=O)O)cn(CCF)c3c2F)CC1
inactive: outcome [1] | Potency [2] | outcome [3] | Potency [4] | Potency [6] | Potency [7] | Potency [8] | Potency [9] | outcome [10] | Potency [11] | Potency [12] | Potency [13] | outcome [14] | Potency [15] | outcome [16] | Potency [17] | Potency [18]

CCOC(=O)C(Br)c1ccccc1 (stereo not given)
inactive: outcome [1] | Potency [2] | Potency [4] | outcome [5] | Potency [6] | Potency [7] | Potency [8] | Potency [9] | outcome [10] | Potency [11] | Potency [12] | Potency [13] | outcome [14] | Potency [15] | Potency [17] | Potency [18]

CC(C)(C)C1CCCCC1=O (stereo not given)
inactive: outcome [1] | Potency [2] | Potency [4] | outcome [5] | Potency [6] | Potency [7] | Potency [8] | Potency [9] | outcome [10] | Potency [11] | Potency [12] | Potency [13] | outcome [14] | Potency [15] | Potency [18]

C=CCc1cc(OC)c(O)c(C(=O)NCCO)c1
inactive: outcome [1] | Potency [2] | outcome [3] | Potency [4] | outcome [5] | Potency [6] | Potency [7] | Potency [8] | Potency [9] | Potency [12] | Potency [13] | outcome [14] | Potency [15] | Potency [17] | Potency [18]

COc1ccccc1OCC(O)COC(N)=O (stereo not given)
inactive: outcome [1] | Potency [2] | outcome [3] | Potency [4] | outcome [5] | Potency [6] | Potency [7] | Potency [8] | Potency [9] | Potency [12] | Potency [13] | outcome [14] | Potency [15] | outcome [16] | Potency [18]

O=C(O)c1cccc(Cl)c1Cl
inactive: outcome [1] | Potency [2] | Potency [4] | outcome [5] | Potency [6] | Potency [7] | Potency [8] | Potency [9] | outcome [10] | Potency [11] | Potency [12] | Potency [13] | outcome [14] | Potency [15] | outcome [16] | Potency [17] | Potency [18]

N#Cc1ccc(C(c2ccc(C#N)cc2)n2cncn2)cc1
inactive: outcome [1] | Potency [2] | outcome [3] | Potency [4] | outcome [5] | Potency [6] | Potency [7] | Potency [8] | Potency [9] | outcome [10] | Potency [11] | Potency [12] | Potency [13] | Potency [19] | outcome [14] | Potency [15] | Potency [18]

CCN(CC)CCNC(=O)COc1ccc(Cl)cc1
inactive: outcome [1] | Potency [2] | outcome [3] | Potency [4] | outcome [5] | Potency [6] | Potency [7] | Potency [8] | Potency [9] | Potency [12] | Potency [13] | outcome [14] | Potency [15] | outcome [16] | Potency [17] | Potency [18]

COc1ccccc1N1CCN(CCCNc2cc(=O)n(C)c(=O)n2C)CC1
inactive: outcome [1] | Potency [2] | outcome [3] | Potency [4] | outcome [5] | Potency [6] | Potency [7] | Potency [8] | Potency [9] | outcome [10] | Potency [12] | Potency [13] | outcome [14] | Potency [15] | outcome [16] | Potency [18]

CC(C)CC(=O)OCc1ccccc1
inactive: outcome [1] | Potency [2] | Potency [4] | outcome [5] | Potency [6] | Potency [7] | Potency [8] | Potency [9] | outcome [10] | Potency [11] | Potency [12] | Potency [13] | outcome [14] | Potency [15]

CC(C)C(=O)OCC(C)(C)C(O)C(C)C (stereo not given)
inactive: outcome [1] | Potency [2] | Potency [4] | outcome [5] | Potency [6] | Potency [7] | Potency [8] | Potency [9] | outcome [10] | Potency [11] | Potency [12] | Potency [13] | outcome [14] | Potency [15] | outcome [16] | Potency [17] | Potency [18]
